Source: PubChem
Hits are enriched below; roughly 2.4% of the tested compounds scored in any of these assays.
Pol beta inh: DNA polymerase beta (human) inhibition; 340,000 compounds, 1.3% hits; P06746; Potency, µM (highest dose often 114 µM), for inactives: at the top dose activity change, negative = inhibition, hits mostly inhibitors; Pol beta primer extension/strand displacement, fluorescence kinetic; AID 485314; note: % is set by controls: 0 for no effect and ±100 for the full control effect
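Values derive from four-parameter Hill fits of normalized kinetic data: reads at 0 and 10 min following addition of 50 nM substrate to 10 nM Pol beta preincubated 15 min with compound.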
Pol kappa inh-1: blocks human DNA polymerase kappa activity | purified Pol kappa, fluorescent DNA synthesis assay, 10 min | Potency, µM (titrated, usually from 107 µM), without a hit: top-dose activity, negative = inhibition, actives largely listed as inhibitors | 400,000 compounds, 0.53% hits | Q9UBT6; note: % is set by controls: 0 for no effect and ±100 for the full control effect
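Enzyme at 10 nM met test compounds for 15 min at room temperature. Substrate addition (50 nM final) began the reaction, which was monitored by fluorescence at 0 and 10 min.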
WRN helicase inh-1: blocks human WRN helicase. Q14191. Potency, µM (highest dose often 114 µM), inactives show at the top dose activity change, negative = inhibition, usual class: inhibitors. AID 651768. 360,000 compounds, 0.46% hits. WRN helicase unwinding, fluorescent forked duplex, kinetic; note: % is set by controls: 0 for no effect and ±100 for the full control effect; nearly all actives have a fitted effect of over 55% in size
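Kinetic fluorescence helicase assay: unwinding of a quenched forked DNA duplex (100 nM final) with 2 mM ATP final raises red fluorescence (525/598 nm). Compounds sat 15 min at room temperature with 20 nM WRN beforehand.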
Pol eta inh-1: blocks human DNA polymerase eta activity; recombinant Pol eta, fluorescent DNA replication assay; Potency, µM (top dose mostly 114 µM), inactives show at the highest dose activity change, negative = inhibition, hits mostly inhibitors; 390,000 compounds, 1.2% hits; AID 588591; note: % is set by controls: 0 for no effect and ±100 for the full control effect
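Fluorescent replication assay: 50 nM final substrate added after a 15 min room-temperature compound preincubation with 10 nM enzyme. Signal taken at 0 min and again at 10 min.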
FEN1 inh-1: inhibitors of human flap endonuclease 1. Potency, µM (doses to about 114 µM), without a hit: top-dose activity change, negative = inhibition, actives largely listed as inhibitors. P39748. Recombinant FEN1 flap cleavage, fluorescence, 15 min. 390,000 compounds, 0.35% hits. AID 588795; note: % is set by controls: 0 for no effect and ±100 for the full control effect; nearly all actives have a fitted effect of over 65% in size
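Compounds are tested as a concentration series against 10 nM FEN1; after a 15 min room-temperature preincubation, 50 nM substrate starts cleavage, with plate reads at 0 and 15 min. Normalized responses are fitted by a Hill equation.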
Pol iota inh: blocks human DNA polymerase iota activity; Potency, µM (titrated, usually from 115 µM), for inactives: at the highest dose activity, negative = inhibition, usual class: inhibitors; AID 588590; 390,000 compounds, 1% hits; Q9UNA4; Pol iota fluorescent replication assay, 10 min
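Pol iota at 10 nM preincubated 15 min with compounds at room temperature; reaction started with fluorescent substrate, 50 nM final. Fluorescence read kinetically at 0 and 10 min; buffer-only wells as negative control.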
TbPGK inh: TbPGK inhibition, hit validation; shares compounds with Pol kappa inh-1; TbPGK coupled GAPDH assay, Kinase-Glo luminescence; Potency, µM (titrated, usually from 57.5 µM), for the others: at the top dose activity change, negative = inhibition, usual class: inhibitors; 500 compounds, 79% hits; AID 686980; note: % is set by controls: 0 for no effect and ±100 for the full control effect; nearly all actives have a fitted effect of over 65% in size
Target sequence (P07378 whole entry, looked up): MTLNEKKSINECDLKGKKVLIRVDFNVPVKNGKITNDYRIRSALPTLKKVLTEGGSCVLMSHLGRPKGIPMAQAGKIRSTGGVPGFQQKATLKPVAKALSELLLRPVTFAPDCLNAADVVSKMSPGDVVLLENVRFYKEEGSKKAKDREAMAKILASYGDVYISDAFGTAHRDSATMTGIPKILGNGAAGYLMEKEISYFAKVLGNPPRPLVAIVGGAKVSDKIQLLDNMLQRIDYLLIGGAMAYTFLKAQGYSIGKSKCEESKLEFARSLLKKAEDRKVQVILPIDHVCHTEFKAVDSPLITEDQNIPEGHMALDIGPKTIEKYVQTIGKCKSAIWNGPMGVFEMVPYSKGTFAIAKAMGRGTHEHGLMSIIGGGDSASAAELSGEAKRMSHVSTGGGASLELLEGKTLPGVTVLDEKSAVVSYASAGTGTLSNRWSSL
POLI cherry-pick: Confirm cherry-picked inhibitors of human polymerase iota | shares compounds with Pol kappa inh-1 | AID 720496 | 1,500 compounds, 77% hits | Pol iota primer extension, TAMRA/BHQ fluorescence | Potency, µM, usual class: inhibitors
Pol kappa inh-2: confirmation of human DNA polymerase kappa inhibitors. shares compounds with Pol eta inh-1. purified Pol-kappa, fluorescent strand-displacement substrate. Potency, µM, hits mostly inhibitors. 920 compounds, 76% hits
Pol eta inh-2: confirmation of human DNA polymerase eta inhibitors; shares compounds with Pol eta inh-1; Pol eta primer extension, TAMRA/BHQ fluorescence, 10 min; Potency, µM, usual class: inhibitors; 2,600 compounds, 64% hits
FEN1 inh-2: FEN1 inhibition, cherry-pick retest; shares compounds with FEN1 inh-1; FEN1 flap cleavage, TAMRA/BHQ2 fluorogenic DNA substrate; Potency, µM, hits mostly inhibitors; 880 compounds, 79% hits; AID 720498; note: nearly all actives have a fitted effect of over 60% in size
WRN helicase inh-2: WRN helicase inhibition, cherry-pick retest; shares compounds with WRN helicase inh-1; WRN helicase DNA unwinding, fluorescence kinetic; Potency, µM (series often up to 57.1 µM), inactives show at the highest dose activity, negative = inhibition, hits mostly inhibitors; 610 compounds, 63% hits; AID 720497; note: nearly all actives have a fitted effect of over 65% in size
TO DNA binding: DNA binding via thiazole orange displacement | Potency, µM (doses to about 57.1 µM), for the others: at the highest dose activity change, negative = inhibition, usual class: inhibitors | 610 compounds, 10% hits | shares compounds with WRN helicase inh-1 | thiazole orange DNA binding displacement, fluorescence;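 note: drop in dye fluorescence marks compound binding to DNA; % is set by controls: 0 for no effect and ±100 for the full control effect; nearly all actives have a fitted effect of over 60% in size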
BLM helicase inh: blocks human BLM helicase in WRN counterscreen | Recombinant BLM helicase DNA unwinding, red fluorescence | 610 compounds, 60% hits | shares compounds with WRN helicase inh-1 | Potency, µM (titrated, usually from 57.1 µM), for inactives: top-dose activity change, negative = inhibition, usual class: inhibitors | AID 720503; note: nearly all actives have a fitted effect of over 60% in size
Numbers without * were called inactive; ? = inconclusive; / = no result given; [ ] = another dose, or the depositor's remark. Calls come from the whole dose curve; as a rule, active = well fitted curve in the direction sought with a large enough effect; inconclusive = small, poorly fitted or top-dose-only effect, or another doubt; inactive = no such curve, though single readings can be large; an effect the other way counts as inactive or inconclusive. Potency is the fitted concentration of half-maximal effect.

SMILES	Pol beta inh	Pol kappa inh-1	WRN helicase inh-1	Pol eta inh-1	FEN1 inh-1	Pol iota inh	TbPGK inh	POLI cherry-pick	Pol eta inh-2	FEN1 inh-2	WRN helicase inh-2	TO DNA binding	BLM helicase inh	others
O=C(Nc1nc2c(F)cccc2s1)c1ccco1	0.9%	15.8%	0.7%	-10.0%	13.7%	4.1%	/	/	/	/	/	/	/
O=C(CCn1cnc2ccccc2c1=O)NCc1ccccc1Cl	0.3%	-4.6%[60.1 µM]	/	-11.8%	6.8%	9.4%	/	/	/	/	/	/	/
CCOC(=O)C1=C(C)N=C2c3ccccc3C(=O)C2C1c1ccc(Cl)cc1 (centres undefined)	8.5%	-18.1%	-21.4%	-10.8%	-22.0%	11.8%	/	/	/	/	/	/	/
O=C(c1ccc(=O)oc1)N1CCOCC1	5.01µM*	50.1µM*	?	1.78µM*	31.6µM*	?	4.11µM*	/	/	/	5.41µM*	-0.7%	3.04µM*
O=C(c1ccc(=O)oc1)N1CCCc2ccccc21	-100.9%	20µM*	?	3.55µM*	56.2µM*	12.6µM*	/	42.3*	30.1*	/	21.5µM*	-8.8%	24.1µM*
CC(=O)NC12CC3CC(C1)CC(C(=O)OCC(=O)Nc1ncc(Cl)c(C)c1Cl)(C3)C2	?	-35.0%	?	?	-11.1%	?	/	/	?	/	/	/	/
Cc1nc(S/C(=C\c2ccc(-c3ccc(C(=O)O)c(Cl)c3)o2)C(=O)O)n[nH]1	10µM*	8.91µM*	39.8µM*	5.01µM*	?	3.16µM*	14.6µM*	16.8*	5.36*	42.6*	1.21µM*	?	19.2µM*
N#CNC(=O)c1ccc(-n2cccc2/C=C2\NC(=O)N(CC(=O)Nc3cccc(F)c3)C2=O)cc1	/	/	/	/	/	/	/	29.9*	42.6*	33.8*	10.8µM*	9.61µM*	4.82µM*	Pol kappa inh-2=13.4*
CCn1c(SCc2nc3sc(C(=O)O)c(C)c3c(=O)[nH]2)nc2ccccc21	8.91µM*	3.55µM*	20µM*	0.708µM*	12.6µM*	2.82µM*	?	9.47*	2.69*	21.3*	6.81µM*	12.1µM*	19.2µM*
Cc1c(Br)c(=O)oc2c(Br)c(O)c(O)cc12	4.47µM*	22.4µM*	15.8µM*	3.16µM*	28.2µM*	12.6µM*	6.51µM*	23.8*	5.36*	30.1*	3.83µM*	?	3.41µM*
O=C(O)c1ccc(N/N=C/C=C/c2ccc([N+](=O)[O-])o2)cc1	3.16µM*	79.4µM*	?	22.4µM*	?	8.91µM*	16.3µM*	37.7*	26.9*	/	19.2µM*	?	17.1µM*
Nc1nc(Sc2ccc([N+](=O)[O-])c3nonc23)c2[nH]cnc2n1	/	17.8µM*	11.2µM*	?	20µM*	3.16µM*	18.3µM*	21.2*	30.1*	42.6*	21.5µM*	42.9µM*	15.2µM*	Pol kappa inh-2=15*
C/C(C/C(C)=C1/SC(=S)NC1=O)=C1\SC(=S)NC1=O	15.8µM*	20µM*	28.2µM*	3.55µM*	12.6µM*	3.55µM*	/	29.9*	6.01*	19*	3.83µM*	-4.3%	?
COc1ccc([C@]23Cc4cc(C#N)ccc4[C@H](O2)c2c(cc(C)n(Cc4ccccc4)c2=O)O3)cc1	22.1%[22.9 µM]	/	/	/	/	/	/	/	/	/	/	/	/
COC(=O)c1nc(NC(=O)c2ccc(Br)cc2)n[nH]1	12.8%	-12.0%	-17.7%	-2.6%	1.4%	-3.3%	/	/	/	/	/	/	/
COC(=O)c1ccc(CN(Cc2ccc(OC)c(OC)c2)S(=O)(=O)c2cc(C(=O)Nc3cccc(C)c3)ccc2F)cc1	-0.6%	-6.1%[60.1 µM]	/	-5.2%	1.5%	11.5%	/	/	/	/	/	/	/
C[C@H](O)CN(C)C	/	-0.9%[19.4 µM]	/	/	/	/	/	/	/	/	/	/	/
C#CCOCCOCCOCCNc1nc(N2CCOCC2)nc(N2CCN(C(=O)Cn3cc(CCCN=C(N)N)nn3)CC2)n1	-6.4%	1.6%	0.5%	0.7%	-1.0%	-15.6%	/	/	/	/	/	/	/
O=C(O)c1cc(N2N=C(C(F)(F)F)/C(=C/C=C/c3ccco3)C2=O)ccc1Cl	0.631µM*	1.12µM*	0.844µM*	-98.9%	3.16µM*	1.12µM*	0.58µM*	0.752*	0.675*	3.79*	1.36µM*	-13.6%	0.607µM*	Pol kappa inh-2=0.119*
COc1ccc(/C=C(\C#N)c2nc3ccccc3n2C)c(OC)c1	20.5%	-9.6%	/	-7.6%	-19.1%	?	/	/	/	/	/	/	/
O=C1C(Cl)=C(NC(=O)c2ccccc2)C(=O)C(Cl)=C1NC(=O)c1ccccc1	-11.7%	-11.9%	20µM*	-10.4%	79.4µM*	1.58µM*	/	23.8*	84.9*	/	-19.3%	21.5µM*	-26.3%
Cc1ccc(NC(=O)CN2C(=O)S/C(=C/c3ccc(-c4cc(C(=O)O)ccc4C)o3)C2=O)cc1C	7.08µM*	79.4µM*	22.4µM*	20µM*	35.5µM*	22.4µM*	7.3µM*	/	/	/	7.64µM*	192.7%	5.41µM*
CCCOc1ccc(C(=O)CCN2CCN(C(=O)OCC)CC2)cc1	-13.9%	-4.0%	?	-12.2%	-0.7%	25.0%	/	/	/	/	-15.7%	-5.9%	-18.0%
